Compounds with a hit are over-represented: about 19% of the library has one in this group of screens.
HT1080 IDH1KD tx – toxicity to HT-1080 IDH1 knockdown cells (counter line); HT-1080 IDH1 knockdown viability, ATP luminescence, 48 h; Potency, µM (titrated, usually from 46.1 µM), most hits filed as cytotoxic; 2% of 360,000 active
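In this qHTS, HT-1080 cells depleted of IDH1 are exposed for 48 h at 37 °C to compound titrations. Toxicity is scored from CellTiter-Glo luminescence, with DMSO as full viability and medium alone as none.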
DT40 TDP1 CPT – growth inhibition of DT40 Tdp1-/-;hTDP1 cells with camptothecin (screen for TDP1 inhibitors) | chicken DT40 Tdp1-/-;hTDP1 cells + 20 nM CPT, ATP luminescence, 48 h | Potency, µM (doses to about 46.2 µM), actives largely listed as inhibitors | 12% of 420,000 active | AID 686979; note: nearly all actives have a fitted effect of over 55% in size
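Cell growth measured by CellTiter-Glo luminescence after a minimum 48 h, 37 C compound exposure with 20 nM CPT in Tdp1-knockout DT40 cells stably expressing hTDP1, seeded 400/well; qHTS titration format.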
IL1B secr inh – inflammasome signaling inhibition, IL-1 beta readout; THP-1 LPS/ATP IL-1B secretion, AlphaLISA, 16 h; stronger effect = lower value; activity change, % at 57.5 µM; 4.7% of 360,000 active; AID 743279; in the data active = activity change below about -50%; inconclusive = mostly about -30% to -49%
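THP-1 cells pretreated 1 hr with compounds (up to 57.5 uM final), then stimulated with LPS (250 ng/mL final) plus ATP (1.25 mM final); secreted IL-1B measured by AlphaLISA after 16 hr, decreased signal indicating inhibition.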
HT1080NT lethal – kills 2HG-producing HT-1080-NT fibrosarcoma cells | HT-1080-NT fibrosarcoma viability, CellTiter-Glo ATP luminescence, 48 h | Potency, µM (series often up to 46.1 µM), actives largely listed as cytotoxic | 1.6% of 360,000 active | AID 686970;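 note: NT is the 2HG producing partner of a matched IDH1 knockdown line; nearly all actives have a fitted effect of over 55% in size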
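Viability of the 2HG-overproducing fibrosarcoma line after 48 hours of compound exposure at 37 degrees C was determined by luminescence with CellTiter-Glo, and concentration-effect curves were then fitted and categorized.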
DT40 TDP1 no CPT – qHTS for Inhibitors of human tyrosyl-DNA phosphodiesterase 1 (TDP1): qHTS in cells in absence of CPT | 15% of 420,000 active | Potency, µM (series often up to 46.2 µM), usual class: inhibitors | DT40 Tdp1-/- hTDP1 cells, no CPT, ATP luminescence, 48 h; note: nearly all actives have a fitted effect of over 55% in size
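Chicken DT40 Tdp1-/- cells stably complemented with human TDP1 were seeded at 400 cells/well with DMSO in place of 20 nM camptothecin. After compound pinning, cells grew at least 48 hr at 37 °C; viability read by CellTiter-Glo luminescence.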
Numbers stand for hits; – = inactive; ? = inconclusive; · = not tested or not shown. Unless noted, calls come from the whole dose curve; as a rule, active = well fitted curve in the direction sought with a large enough effect; inconclusive = small, poorly fitted or top-dose-only effect, or another doubt; inactive = no such curve, though single readings can be large; an effect the other way counts as inactive or inconclusive.

SMILES	HT1080 IDH1KD tx	DT40 TDP1 CPT	IL1B secr inh	HT1080NT lethal	DT40 TDP1 no CPT
CCN(C1CCCCC1)S(=O)(=O)c1cc(C)ccc1OC	–	?	–	–	18µM
Nc1nc(NCCc2ccccc2)nc(NCCO)c1[N+](=O)[O-]	–	–	–	–	–
CCCc1[nH]nc2c1C(c1ccc(O)cc1OCC)C(C#N)=C(N)O2 (stereo unspecified)	–	?	-75.6	–	?
COCc1cc(=O)[nH]c(Cc2c(Cl)cccc2Cl)n1	–	–	–	–	–
O=C(NC1CCCCCCC1)c1ccc2c(c1)OCO2	–	–	–	–	?
c1ccc(C(c2ccccc2)c2noc(CN3CCN(CC4CC4)CC3)n2)cc1	–	15µM	–	–	?
C[C@H](O)[C@@H]1C(=O)N2CCc3ccc(-c4ccccc4)cc3[C@@H]2C[C@@H]1N(C)C(=O)c1ccco1	–	?	–	–	14.6µM
O=C(Nc1ccccc1)C(Cc1ccccc1)c1ccccc1 (stereo unspecified)	–	?	–	–	–
COc1ccc2c(c1)C(=O)N1[C@H]3c4cc(Cl)ccc4OC[C@@H]3[C@H](c3ccccc3)[C@]1(C)C(=O)N2	15µM	?	?	6.5µM	?
O=C(c1ccccn1)N1CCN(S(=O)(=O)c2ccc3ccccc3c2)CC1	–	–	–	–	–
COc1cc(C(=O)NCC(c2ccc(F)cc2)N2CCOCC2)ccc1OCc1ccccc1Cl (stereo unspecified)	–	?	-59.9	–	?
COc1ccc(NC(=O)c2cc(-c3cc(F)ccc3OC)n[nH]2)cc1OC	?	21µM	–	?	23µM
COc1ccc(N2CC(NC(=O)COc3ccccc3F)CC2=O)cc1OC (stereo unspecified)	·	–	·	·	–
CC(C)Oc1cccc(C(=O)C2CCCN(Cc3cnn(C(C)C)c3)C2)c1 (stereo unspecified)	?	?	–	–	?
Cc1ccc(N2C(=O)C3C4C=CC(CNC(=S)Nc5ccc(Cl)cc5)(O4)C3C2=O)cc1 (stereo unspecified)	–	?	–	–	23.1µM
COCCCn1c2nc3ccccc3nc2c2c(=O)n(Cc3ccc(Cl)cc3)cnc21	–	?	–	–	18µM
COc1ccccc1CNS(=O)(=O)c1ccc(-c2cc(C)no2)cc1	2.1µM	0.58µM	–	4.1µM	0.58µM
COc1ccc(OC)c(NC(=O)C2CCCN(S(=O)(=O)c3cccc4cccnc34)C2)c1 (stereo unspecified)	–	?	?	–	13µM
Nc1nnc(SCC(=O)Nc2ccc(N3CCOCC3)c(Cl)c2)s1	–	18.4µM	–	–	11.6µM
Cc1cc(=O)oc(C)c1C(=O)N1CCN(C(c2ccccc2)c2ccccc2)CC1	–	20.6µM	–	–	29.1µM
Cc1ccc(OCCn2cc(/C=C(\C#N)C(=O)NCC3CCCO3)c3ccccc32)cc1 (stereo unspecified)	–	13µM	–	–	10µM
CCc1cc2c(=O)n(Cc3ccco3)c(SCC(=O)NC3CCS(=O)(=O)C3)nc2s1 (stereo unspecified)	–	?	–	–	–
O=C1NC(c2ccc(Cl)cc2)Nc2ccccc21 (stereo unspecified)	–	–	–	–	–
COc1ccc2c(c1OC)c(=O)n1c3ccc(OC(C)C(=O)NCCCN4CCOCC4)cc3c3ccnc2c31 (stereo unspecified)	–	13µM	?	–	6.5µM
CC1(C)Oc2cc(N)c([N+](=O)[O-])cc2O1	–	–	–	–	–
SMILES	HT1080 IDH1KD tx	DT40 TDP1 CPT	IL1B secr inh	HT1080NT lethal	DT40 TDP1 no CPT
COc1ccc(-c2nn(-c3ccccc3)cc2C(=O)NC2CC2)cc1	–	–	–	–	?
COc1ccc(/C=C2/C(=O)ON=C2c2ccccc2)cc1OC	?	?	-102	?	15µM
CCOC(=O)c1c(NC(=O)CN2C(=O)NC3(CCC(C)CC3)C2=O)sc(C)c1-c1ccc(C)cc1 (stereo unspecified)	–	20.6µM	–	–	18.4µM
Oc1[nH]c2ccccc2c1N=Nc1nc(Nc2ccccc2)nc(N2CCOCC2)n1	–	–	?	–	1.8µM
CCCNC(=O)CN1CCN(c2cc3ccccc3c(Cl)n2)CC1	–	?	–	–	16µM
O=C(NCc1cccnc1)C(=O)NCC1OCCN1S(=O)(=O)c1ccc(F)cc1 (stereo unspecified)	–	–	–	–	–
CN(C)C(=S)SCC(=O)Nc1ccc(Cl)cc1Cl	–	–	–	–	–
O=C(Cc1ccccc1Cl)Nc1nc2ccccc2[nH]1	?	–	–	–	?
CCOC(=O)c1c(-c2ccccc2)csc1NC(=O)C(C)NCc1ccco1 (stereo unspecified)	–	18.4µM	–	–	?
CCN(CC)C(=O)C1=C(C)N(Cc2ccc(C(C)(C)C)cc2)C(=O)C(CC(=O)NCCN2CCOCC2)C1 (stereo unspecified)	–	–	–	–	–
CCCSc1ncc(Cl)c(C(=O)N(Cc2cccc(Cl)c2)C2CCS(=O)(=O)C2)n1 (stereo unspecified)	·	23µM	·	·	16µM
CN(C(=O)COC(=O)/C=C/c1ccc2ccccc2n1)C1CCS(=O)(=O)C1 (stereo unspecified)	–	?	-106	–	?
Cc1ccc(S(=O)(=O)NNc2nc3ccccc3nc2C(F)(F)F)cc1	–	?	–	–	18µM
COc1ccc(CNn2c(-c3cccs3)nc3ccccc3c2=O)cc1OC	–	7.31µM	-78.5	–	10.3µM
COc1ccc(NC(=O)C2(C)CCN2Cc2ccccc2Cl)cc1OC (stereo unspecified)	?	9.2µM	?	–	8.2µM
Cc1nnc(SCC(=O)Nc2ccccc2C(=O)NC2CC2)s1	–	–	–	–	–
CC1=C(C(=O)Nc2ccccc2F)C(c2cccs2)NC(=S)N1 (stereo unspecified)	–	–	–	–	–
CCOc1ccccc1NC(=O)COc1cccnc1[N+](=O)[O-]	–	–	–	–	?
CCN(CC)CCN(C(=O)c1ccc2c(c1)OCCO2)c1nc2ccc(C)cc2s1	–	?	-51.5	–	–
Fc1cccc(Cl)c1C1SCc2nc3ccccc3n21 (stereo unspecified)	?	16.4µM	–	?	14.6µM
Cc1cccc(NC(=O)c2cccc(NC(=O)c3ccco3)c2)c1	–	–	–	–	–
COc1ccc(C(=O)NCCS(=O)(=O)N2CCCCCC2)cc1	–	–	–	–	–
CCCCN(C(=O)COc1ccc(C)cc1OC)c1c(N)n(CCC)c(=O)[nH]c1=O	–	–	–	–	–
COc1ccc(CN(CCNC(=O)CCCCC(=O)NCCN(Cc2ccc(OC)cc2)C(C)C)C(C)C)cc1	–	?	?	–	?
CCOC(=O)N1CCC(N2CCN(CCC(C)C)C(CCO)C2)CC1 (stereo unspecified)	–	–	–	–	–
COc1ccc2cc(C[C@@H]3CC[C@@H](CNC(N)=O)O3)ccc2c1	–	–	–	–	–
N#C/C(=C/Nc1ccccc1C(=O)O)C(N)=O	–	–	–	–	–

Source: PubChem
